{"source": "PubChem BioAssay AID598", "about": "(SRMLSC, 2007)", "note": "In all, about 85,000 compounds went through this assay and about 5,100 (6%) were called active. The sample holds actives, similar compounds and a random draw of the others, so the mix is not that of the screen. Values without a mark were called inactive.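 How the source made its calls: active means viability at or below 40%; inactive means viability above 40%.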"}
{"assay": "proliferation blockers of H69AR lung cancer cells, primary screen, cell-based, human, 86K library (AID 598);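 further: multidrug resistant small cell line overexpressing MRP-1 efflux transporter; 100% = mean luminescence of untreated control wells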", "details": "H69AR lung tumor viability, ATP luminescence, 72 h; at 10 µM; hits give low values"}
{"smiles": "CNC(=S)N1N=C(c2ccccc2)CC1c1ccc(Br)cc1", "note": "(stereo not given)", "viability": "76.7%"}
{"smiles": "Cc1cccc(NC(=O)c2sc3nc4c(c(-c5ccco5)c3c2N)CCC4)c1", "viability": "78.6%"}
{"smiles": "Cc1ccnc(N2CCC(C(=O)NC3CCCCCC3)CC2)n1", "viability": "77.9%"}
{"smiles": "COc1ccc(-c2nnco2)cc1OC", "viability": "107%"}
{"smiles": "CCC(C)NC(=O)c1ccccc1NC(=O)c1ccccc1N(C)S(C)(=O)=O", "note": "(stereo not given)", "viability": "108%"}
{"smiles": "CCCc1nc2ccccc2c(C(=O)OCc2nnc(-c3cc(OC)c(OC)c(OC)c3)o2)c1CC", "viability": "50.2%"}
{"smiles": "O=C(CCCn1c(SCC(=O)c2ccc(F)cc2)nc2ccccc2c1=O)NCc1ccco1", "viability": "58.2%"}
{"smiles": "Cc1ccccc1NC(=O)c1cnn(-c2ccccc2)c1NC(=O)c1ccco1", "viability": "84.4%"}
{"smiles": "CS(=O)(=O)n1nc(-c2ccccc2)nc1NCc1ccco1", "viability": "96.7%"}
{"smiles": "CCN(CC)S(=O)(=O)c1ccc2c3c(cccc13)C(=O)S2", "viability": "69%"}
{"smiles": "O=C(CN1CCN(c2ncc(C(F)(F)F)cc2Cl)CC1)Nc1ccc2c(c1)OCO2", "viability": "105%"}
{"smiles": "COc1ccc(-n2nnnc2SCC(=O)Nc2ccccc2)cc1", "viability": "103%"}
{"smiles": "O=C(CSCc1c(F)cccc1Cl)NCC1CCCO1", "note": "(stereo not given)", "viability": "90.5%"}
{"smiles": "Cc1ccc(S(=O)(=O)NCC(C)NS(C)(=O)=O)cc1", "note": "(stereo not given)", "viability": "95.2%"}
{"smiles": "CC(C)Cn1c(N)c(C(=O)NCc2cccs2)c2nc3ccccc3nc21", "viability": "1.75% (active)"}
{"smiles": "CCOC(=O)N1CCN(C(=O)c2ccc(S(=O)(=O)c3ccc(C)cc3)c(NC(C)=O)c2)CC1", "viability": "85.8%"}
{"smiles": "CCOC(=O)C1=C(CNC2CCCCC2)NC(=O)NC1c1cc(C)ccc1C", "note": "(stereo not given)", "viability": "80.5%"}
{"smiles": "CC1=CC(=O)C=CC1(C)C(Cl)(Cl)Cl", "note": "(stereo not given)", "viability": "105%"}
{"smiles": "N=c1c2c3c(sc2nc2n1CCCCC2)CCCC3", "viability": "84%"}
{"smiles": "COc1c(C)cccc1C(=O)Nc1cc(Cl)ccc1N1CCOCC1", "viability": "82.7%"}
{"smiles": "Cc1nc2ccccc2c2oc(C(=O)NCC3CCCO3)cc12", "note": "(stereo not given)", "viability": "82.4%"}
{"smiles": "CCCc1nc(NCc2ccc3c(c2)OCO3)c2nnn(Cc3ccccc3Cl)c2n1", "viability": "24.6% (active)"}
{"smiles": "O=C(CN1CCN(C(=O)c2ccco2)CC1)Nc1ccc(Cl)c(C(F)(F)F)c1", "viability": "19.9% (active)"}
{"smiles": "C=CCn1c(N)c(S(=O)(=O)c2cccs2)c2nc3ccccc3nc21", "viability": "76.4%"}
{"smiles": "COc1ccc(CC(=O)Nc2ccc(-c3nnc(-c4ccccc4)o3)cc2)cc1", "viability": "58.1%"}
{"smiles": "Cc1sc2nc(SCC(N)=O)n(C)c(=O)c2c1C", "viability": "84.1%"}
{"smiles": "CCn1c(SCC(=O)Nc2nc3ccc(OC)cc3s2)nnc1-c1ccoc1C", "viability": "58.8%"}
{"smiles": "CSc1nc2ccc(S(=O)(=O)N3CCc4ccccc43)cc2s1", "viability": "64.1%"}
{"smiles": "O=C(COc1ccc2ccccc2c1)N1CCN(C(=O)c2cccs2)CC1", "viability": "74%"}
{"smiles": "O=C1NC(Nc2nc3ccccc3s2)(C(F)(F)F)C(=O)N1C1CCCCC1", "note": "(stereo not given)", "viability": "13.4% (active)"}
{"smiles": "CC(C)c1ccc(-c2noc(C3CCCN(S(C)(=O)=O)C3)n2)cc1", "note": "(stereo not given)", "viability": "106%"}
{"smiles": "COc1ccc(Nc2oc(-c3ccccc3Cl)nc2C#N)cc1", "viability": "14.3% (active)"}
{"smiles": "CC(=O)c1ccc(Oc2cc(C)nc(-n3nc(C)cc3C)n2)cc1", "viability": "23.4% (active)"}
{"smiles": "Nc1nonc1-c1nc2ccccc2n1Cc1ccc(F)cc1", "viability": "18.4% (active)"}
{"smiles": "CCOCc1nnc(NC(=O)CSc2ccc(C)cc2)s1", "viability": "94.8%"}
{"smiles": "Cc1ccc(-c2noc(CSc3nnc(-c4ccccc4)n3C)n2)cc1", "viability": "85.9%"}
{"smiles": "CCOC(=O)N1CCN(C(=O)c2ccc(CN(c3ccc(C)c(C)c3)S(C)(=O)=O)cc2)CC1", "viability": "70.5%"}
{"smiles": "COc1ccc(C(=O)Nc2ccc(F)cc2F)cc1", "viability": "94.2%"}
{"smiles": "Cc1cc(O)cc(O)c1C(=O)Cc1cnn(-c2ccccc2)c1", "viability": "79.8%"}
{"smiles": "COc1ccc(Nc2ncc(C(=O)N3CCN(c4ccccc4OC)CC3)c3ccccc23)cc1", "viability": "80.8%"}
{"smiles": "CCc1nnc(NC(=O)CSc2nc3ccccc3c(=O)n2CCCOC)s1", "viability": "64.5%"}
{"smiles": "CC(C)n1c(C(O)c2ccccc2)nc2ccccc21", "note": "(stereo not given)", "viability": "104%"}
{"smiles": "C=CCNC(=O)c1cc2nc(C3CC3)cc(C(F)F)n2n1", "viability": "91.1%"}
{"smiles": "O=c1c2ccccc2nnn1CSc1nnnn1-c1ccccc1", "viability": "83.4%"}
{"smiles": "O=S(=O)(N1CCCCC1)N1CCNCC1", "viability": "100%"}
{"smiles": "CCc1ccc(CNC(=O)C2CC(=O)N(CCc3ccc(C)cc3)C2)cc1", "note": "(stereo not given)", "viability": "99.5%"}
{"smiles": "OC(COc1ccc2ccccc2c1)Cn1cncn1", "note": "(stereo not given)", "viability": "88.4%"}
{"smiles": "Cc1cc(C)n(-c2cc(Oc3ccccc3)ncn2)n1", "viability": "100%"}
{"smiles": "CCCCCN1CC(O)=C(c2nc(-c3ccc(Cl)cc3)cs2)C1=N", "viability": "99%"}
{"smiles": "CC(=O)c1cc2c(cc1NC(=O)CN1CCCCCC1)OCO2", "viability": "79.5%"}
{"smiles": "Cc1cccc(NC(=O)CSc2nnc(NC(=O)CN3CCOCC3)s2)c1", "viability": "79.3%"}
{"smiles": "CCCn1c(C(Cc2ccccc2)NC(=O)COC)nc2ccccc21", "note": "(stereo not given)", "viability": "92.9%"}
{"smiles": "CS(=O)(=O)N(Cc1nc2sc3c(c2c(=O)[nH]1)CCCC3)C1CCCCC1", "viability": "16.8% (active)"}
{"smiles": "CC(C)OC(=O)CN1C(=O)C(=O)c2ccccc21", "viability": "13.1% (active)"}
{"smiles": "Cc1ccc(C(CC(=O)O)Nc2nc(N3CCCCC3)nc(N3CCCCC3)n2)cc1", "note": "(stereo not given)", "viability": "108%"}
{"smiles": "CCNS(=O)(=O)c1ccc(NC(=O)Nc2cccc(OC)c2)cc1", "viability": "82.3%"}
{"smiles": "Cc1cc2nnc(SCC(=O)N3CCN(c4ccccc4)CC3)n2c(N)n1", "viability": "64.4%"}
{"smiles": "COc1ccc(C2=CC(c3cccc(OC)c3)n3nnnc3N2)cc1", "note": "(stereo not given)", "viability": "11.4% (active)"}
{"smiles": "Cc1cccc(OCCCC(=O)Nc2ccc(S(=O)(=O)N3CCCC3)cc2)c1", "viability": "89.2%"}
{"smiles": "COc1ccc(-n2nnnc2SCc2nc(N)nc(N3CCOCC3)n2)cc1", "viability": "94.2%"}
{"smiles": "CCOc1ncccc1C(=O)OCc1cn2cc(Cl)ccc2n1", "viability": "35.2% (active)"}
{"smiles": "CCCCCc1ccc(-c2ccc(C(=O)O)cc2)nc1", "viability": "35.7% (active)"}
{"smiles": "CCc1ccc(Nc2ncc3c(n2)CC(c2ccco2)CC3=O)cc1", "note": "(stereo not given)", "viability": "26.3% (active)"}
{"smiles": "COc1ccc(Br)cc1CN1CCN(C(=O)c2cccc(OC)c2OC)CC1", "viability": "70.4%"}
{"smiles": "COC(=O)c1cc2nc(-c3ccccc3)cc(C(F)(F)F)n2n1", "viability": "90.6%"}
{"smiles": "Cc1cc(C)c2c(n1)nn1c(N3CCOCC3)cc(C)nc21", "viability": "72.3%"}
{"smiles": "O=S(=O)(Cc1cc(Sc2ccccc2)nc(-c2ccccc2)n1)c1ccccc1", "viability": "84.3%"}
{"smiles": "Fc1ccccc1/C=C1\\CCCC2=C1Nc1ncnn1C2c1ccccc1F", "note": "(stereo not given)", "viability": "1.53% (active)"}
{"smiles": "CCOc1ccc(NC(=O)CN2CCN(CC(=O)Nc3ccc(OC)cc3)CC2)cc1", "viability": "56.5%"}
{"smiles": "CCOC(=O)N1CCN(C(=O)c2ccc3c(c2)N(Cc2ccc(C)cc2)CCS3)CC1", "viability": "30.8% (active)"}
{"smiles": "Cc1cc(C)c2c(n1)nn1c(-n3ccnc3)cc(C)nc21", "viability": "74.5%"}
{"smiles": "CCCCc1nc2ccccc2c(=O)n1NC(=O)c1c(O)c2cccc3c2n(c1=O)CC3", "viability": "70.7%"}
{"smiles": "Cc1ccc(F)c(NC(=O)CCc2ccccc2)c1", "viability": "97.8%"}
{"smiles": "COCCNC(=O)C(c1ccc(C)o1)N(Cc1cccs1)C(=O)c1snc(C(N)=O)c1N", "note": "(stereo not given)", "viability": "91.2%"}
{"smiles": "COc1ccc(OC)c(Nc2nc(-c3ccc(O)c(O)c3)cs2)c1", "viability": "30.8% (active)"}
{"smiles": "O=C(CN1CCOCC1)Nc1cc(Cl)ccc1Cl", "viability": "93.4%"}
{"smiles": "c1ccc2c(NCC3CCCO3)nc(-c3ccncc3)nc2c1", "note": "(stereo not given)", "viability": "35.5% (active)"}
{"smiles": "COC(=O)c1ccccc1Oc1c(F)c(F)nc(N2CCOCC2)c1F", "viability": "67.1%"}
{"smiles": "Cn1c(SCC(=O)N2CCCc3ccccc32)nc2ccccc2c1=O", "viability": "62.9%"}
{"smiles": "CCCCOc1ccc(Cl)cc1CSc1nncn1N", "viability": "94%"}
{"smiles": "CCOc1ccccc1C(=O)NCc1ccco1", "viability": "74.1%"}
{"smiles": "O=S(=O)(NCCc1ccccc1)c1ccccc1", "viability": "103%"}
{"smiles": "CCOCCOCCC(C(=O)O)P(=O)(c1ccccc1)c1ccccc1", "note": "(stereo not given)", "viability": "103%"}
{"smiles": "COC(=O)c1cc(Cl)c(NC(=O)c2ccco2)cc1OC", "viability": "94%"}
{"smiles": "CCCC(=O)N1c2ccccc2NC2=C(C(=O)CCC2)C1c1ccc(F)cc1", "note": "(stereo not given)", "viability": "92.9%"}
{"smiles": "COc1ccccc1N1CC(O)=C(c2nc3ccccc3s2)C1=N", "viability": "31.6% (active)"}
{"smiles": "COC(=O)c1ccccc1NC(=O)Cn1nc(C(F)(F)F)c2c1CCC2", "viability": "84.3%"}
{"smiles": "CCOC(=O)C(C)n1cnc2sc(C)c(C)c2c1=O", "note": "(stereo not given)", "viability": "89.3%"}
{"smiles": "c1ccc2c(-c3nn4nnnc4c4ccccc34)cccc2c1", "viability": "64.8%"}
{"smiles": "Cc1c(-c2ccccc2)nc(N)c(C#N)c1-c1cccs1", "viability": "77%"}
{"smiles": "Cc1ccc(C(C(=O)NC2CCCCC2)N(C(=O)c2csnn2)C2CC2)o1", "note": "(stereo not given)", "viability": "95.7%"}
{"smiles": "COc1cccc(NC(=O)CN(C)S(=O)(=O)c2ccc(C)cc2)c1", "viability": "89.9%"}
{"smiles": "CCC(=O)Nc1sc(C(=O)N2CCCCC2)c(C)c1C#N", "viability": "96.9%"}
{"smiles": "Cc1ccc(C(C(=O)NC2CCCC2)N(Cc2ccco2)C(=O)CCC(=O)Nc2ccccn2)cc1", "note": "(stereo not given)", "viability": "69.7%"}
{"smiles": "Fc1ccc(N2CCN(Cc3cnc(Oc4ccc(Br)cc4)s3)CC2)cc1", "viability": "90.4%"}
{"smiles": "CCCc1nc2ccccc2c(=O)n1NC(=O)c1c(O)c2ccccc2[nH]c1=O", "viability": "86.6%"}
{"smiles": "c1ccc2c(c1)C(=NC1CCCCC1)NC2=NC1CCCCC1", "viability": "15.9% (active)"}
{"smiles": "Cc1c(NC(=O)CSc2cccc3cccnc23)c(=O)n(-c2ccccc2)n1C", "viability": "0.71% (active)"}
{"smiles": "Cc1ccc(O/C=C2\\OC(=O)c3ccccc32)cc1", "viability": "89.6%"}
{"smiles": "CCOC(=O)c1c(NC(C)=O)sc2c(O)c(Br)ccc12", "viability": "94.9%"}
